About 79,000 compounds went through this panel and 15% of them were active in at least one assay; those are over-represented in the sample as a whole. Calls of active or inactive are those of the source. No stated cut-off is given here; in the data, active means growth inhibition above about 70%; inactive means the rest.
Columns and labels:
[1] = NCI Yeast Anticancer Drug Screen. Data for the rad50 strain (AID 155);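 further: 0% = growth of vehicle-only cultures of the same strain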; details: S. cerevisiae rad50 strain growth inhibition; at 50.0 µM; hits give high values
Procedure, shortened: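 A DNA repair-deficient yeast mutant serves as the test organism; compound-induced growth inhibition is calculated against vehicle-treated cells.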

[2] = NCI Yeast Anticancer Drug Screen. Data for the mec2-1 strain (AID 157); details: S. cerevisiae mec2-1 strain, at 50.0 µM, hits give high values
Procedure, shortened: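 Using mec2-1 yeast: add compound, measure growth, express inhibition versus vehicle-treated cultures.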

[3] = NCI Yeast Anticancer Drug Screen. Data for the sgs1 mgt1 strain (AID 161);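 further: 0% = growth of cultures given vehicle only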; details: S. cerevisiae sgs1 mgt1 strain, at 50.0 µM, hits give high values
Procedure, shortened: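 This yeast growth screen uses a strain with defined DNA-repair lesions; compound-treated growth is compared with vehicle-treated growth.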

[4] = NCI Yeast Anticancer Drug Screen. Data for the cln2 rad14 strain (AID 165);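 further: 0% = growth equal to vehicle treated cultures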; details: S. cerevisiae cln2 rad14 strain, at 50.0 µM, hits give high values
Procedure, shortened: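 Yeast strain cln2 rad14, bearing defects in cell cycle control and DNA repair, serves as the test system; values reflect growth inhibition compared with vehicle.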

[5] = NCI Yeast Anticancer Drug Screen. Data for the bub3 strain (AID 167); details: S. cerevisiae bub3 mutant strain, at 50.0 µM, hits give high values
Procedure, shortened: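 Inhibition values come from growth of compound-treated mutant yeast normalised to vehicle-treated controls.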

[6] = NCI Yeast Anticancer Drug Screen. Data for the mlh1 rad18 strain (AID 175); details: S. cerevisiae mlh1 rad18 strain growth inhibition; at 50.0 µM; hits give high values
Procedure, shortened: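 Steps: expose repair-defective yeast to compound; measure growth; express inhibition against vehicle-treated controls.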

Measured: growth inhibition

COc1c2c(cc3c1-c1c(cc4c(c1OC)OCO4)CC(C)C(C)C3)OCO2 (stereo unspecified)
inactive: [1] 12.4% | [2] 24.4% | [3] 21% | [4] 15.2% | [5] 40.1% | [6] 29.6%

O=C1OC(=O)C2C3CC(C4OC34)C12 (stereo unspecified)
inactive: [1] -12.2% | [2] 29.3% | [3] -3.55% | [4] -20.8% | [5] -9.9% | [6] 4.05%

CC(C)CCC(=S)N1CCN(c2ccccc2)CC1
inactive: [1] -0.4% | [2] 7.25% | [3] 2.2% | [4] -45.1% | [5] 2.05% | [6] -17.4%

COc1ccc(Cl)c2c(=O)c3ccc4c(c3[nH]c12)C(=O)c1ccccc1C4=O
inactive: [1] 21.8% | [2] -5.6% | [3] 4.25% | [4] -17.6% | [5] 3.8% | [6] 4.65%

CCc1cc2c(c3c1CCC3=O)CC1(Cc3ccc(C)cc3C1)C2 (stereo unspecified)
inactive: [1] -47.1% | [2] -54.5% | [3] -32.5% | [4] -21.6% | [5] -22.1% | [6] -44.7%

Cc1cc(C(C)(C)C)nc(C(C)(C)C)c1
inactive: [1] 13.1% | [2] 6.4% | [3] 15.2% | [4] -60.6% | [5] 0.8% | [6] -4.85%

CCOC(=O)C1=C(c2ccccc2)OC(N)=C(C#N)C1c1ccccc1 (stereo unspecified)
inactive: [1] -16.9% | [2] -8.4% | [3] -17.6% | [4] 7.6% | [5] 25.3% | [6] -4.85%

S=c1sc2ccccc2n1CN1CCCC1
inactive: [1] 6.1% | [2] 0.05% | [3] 29.9% | [4] 11.9% | [5] 8.3% | [6] -6.65%

Cc1ccc2c(O)c3c(cc2c1O)C(=O)c1ccccc1C3=O
inactive: [1] 30.2% | [2] 0.75% | [3] 20.4% | [4] 21.3% | [5] -0.85% | [6] 31.2%

O=C1NC(=S)S/C1=C/c1cn(-c2ccccc2)nn1
inactive: [1] 17.4% | [2] 3.15% | [3] -5.05% | [4] -18.2% | [5] 1.75% | [6] 10.6%

CC(C)=CCC(OC(=O)C=C(C)C)c1cc(O)c2c(O)ccc(O)c2c1O.[Mn] (stereo unspecified)
active: [6] 87.3%
inactive: [1] 36.1% | [2] 47.2% | [3] 25.4% | [4] 54.1% | [5] 46%

COC(=O)C1C(O)C(C)C(OC(C)=O)C(C)/C=C\C=C(C)C(=O)Nc2c(C)c(OC(C)=O)c3c(c2O)C(=O)C(C)=C2OCOC(=C23)C(C)=CC(C)(O)C(O)C(C)C1O (stereo unspecified)
inactive: [1] 3.25% | [2] -18.8% | [3] 15.7% | [4] 3.35% | [5] 26.8% | [6] 20.9%

COc1cc(/C=N/NC2=NCCN2)ccc1O
inactive: [1] 24.4% | [2] 11.8% | [3] 13.2% | [4] 14.8% | [5] 18.9% | [6] 11.8%

CCCC(=O)SCC[N+](C)(C)C
inactive: [1] -10.2% | [2] -48.3% | [3] 15.4% | [4] 21.6% | [5] -13.3% | [6] 4.5%

Cc1ccc2c(c1)Cc1cc(C)ccc1-2
inactive: [1] 25.1% | [2] 12.4% | [3] 14.4% | [4] 7.65% | [5] 31.2% | [6] 19.4%

COC(=O)CCC1CCC(CC2CCC(CCC(=O)OC)CC2)CC1 (stereo unspecified)
inactive: [1] -20.1% | [2] -6.95% | [3] -6.65% | [4] -26% | [5] -9.7% | [6] -4.25%

Clc1cccc(Cl)c1/C=N/Nc1nnc(N/N=C/c2c(Cl)cccc2Cl)c2ccccc12
inactive: [1] 18.8% | [2] 23.4% | [3] 56.3% | [4] 31.5% | [5] -1.4% | [6] 34.4%

CCCCNCCCC
inactive: [1] 2.15% | [2] 2% | [3] -27.1% | [4] -3.65% | [5] -8% | [6] -16.6%

CN(C)c1ncnc2c1cnn2C1OC(CO)C(O)C1O (stereo unspecified)
inactive: [1] 5.85% | [2] 14.2% | [3] 17.3% | [4] 15.2% | [5] 19.6% | [6] 30.7%

Cn1cnc([N+](=O)[O-])c1Sc1nc2ccccc2[nH]1
inactive: [1] -16.4% | [2] -10.3% | [3] -12.2% | [4] 3.65% | [5] -30.6% | [6] -19.1%

CCCCCC1NC(C)(C)CO1 (stereo unspecified)
inactive: [1] 1.25% | [2] -2.95% | [3] -0.85% | [4] 1.95% | [5] 9.65% | [6] 10.7%

CCOC(=O)C(NC(=O)c1ccccc1)C1NC(C(=O)O)C(C)(C)S1 (stereo unspecified)
inactive: [1] -23.1% | [2] 5.6% | [3] -5.1% | [4] -21.8% | [5] 0.8% | [6] 3.55%

CC1Cc2c(cc(N)nc2Br)NC1=O (stereo unspecified)
inactive: [1] -10.6% | [2] -6.05% | [3] 6.95% | [4] 19.2% | [5] 3.35% | [6] 10.1%

CC(C)C(N)C(=O)NC(C(=O)O)C(C)C (stereo unspecified)
inactive: [1] 12.8% | [2] -9.35% | [3] -4.3% | [4] -19.5% | [5] -0.6% | [6] 19.3%

Nc1nc2nc(C(=O)O)c(=S)[nH]c2c(=O)[nH]1
inactive: [1] 11.1% | [2] 3.8% | [3] 1.9% | [4] -10.9% | [5] 7.6% | [6] -8.25%

COC(=O)c1cc([N+](=O)[O-])c(Sc2ncnc3nc[nH]c23)c([N+](=O)[O-])c1
active: [4] 80%
inactive: [1] 53% | [2] 25.6% | [3] 24.4% | [5] 26.9% | [6] 34.8%

CC12CCC(C1)C(C)(C)/C2=N\O (stereo unspecified)
inactive: [1] -16.2% | [2] -13.8% | [3] 2.55% | [4] 4.85% | [5] 0.05% | [6] 2.65%

C[Si](C)(CCCOC(N)=O)COC(N)=O
inactive: [1] -15.2% | [2] -6.55% | [3] -18.4% | [4] -4.1% | [5] 4.8% | [6] -18.9%

CCC(=O)OCC[N+](C)(C)C
inactive: [1] -29.2% | [2] -37.6% | [3] -22.9% | [4] -4.25% | [5] -38.5% | [6] -20.9%

N#Cc1ccc[n+]([O-])c1
inactive: [1] -8.8% | [2] -6.1% | [3] 0.05% | [4] -0.7% | [5] 7.65% | [6] -4.6%

CCOS(=O)(=O)c1ccc(F)c([N+](=O)[O-])c1
inactive: [1] 7.3% | [2] 5.6% | [3] -1.9% | [4] -47% | [5] 2.65% | [6] -2.1%

C/C(O)=C(\C=NC(=S)c1ccncc1)C(=O)Nc1ccccc1C
inactive: [1] -26.4% | [2] -37.6% | [3] -4.8% | [4] 13.3% | [5] -4.5% | [6] -26.9%

CCCCCCCCCCCCCC(=O)OCC(=O)c1ccc(-c2ccccc2)cc1
inactive: [1] 23.1% | [2] 4.2% | [3] 32.5% | [4] 29.9% | [5] 11.4% | [6] 27.8%

CC(=O)Nc1ccc(S(=O)(=O)NNc2nc(N3CCCC3)nc(N3CCCC3)n2)cc1
inactive: [1] 1.7% | [2] -8.1% | [3] -14.4% | [4] 1.8% | [5] -1.25% | [6] 2.15%

O=C(O)c1ccc(N=C=S)cc1O
inactive: [1] -1.95% | [2] -8.75% | [3] -2.1% | [4] -12.8% | [5] 3.8% | [6] -1.8%

CN(N=O)C(=O)NCc1ccc(Cl)cc1
inactive: [1] -0.1% | [2] 15.8% | [3] 17.6% | [4] 12.4% | [5] 8.05% | [6] 1.15%

COc1ccc(CC2c3cc(OC)c(OC)cc3CCN2C(=O)OCc2ccccc2)cc1OC (stereo unspecified)
inactive: [1] 25.3% | [2] -4.1% | [3] 2.35% | [4] 19.6% | [5] 8.65% | [6] 12.1%

Nc1ccc([N+](=O)[O-])cc1F
inactive: [1] -18.6% | [2] -9.05% | [3] -9.85% | [4] -20.9% | [5] 3.95% | [6] -0.95%

COc1ccc2oc3c(C)cc4c(OC)nnc(OC)c4c3c2c1
inactive: [1] -43.8% | [2] -52.9% | [3] -13.4% | [4] -18.1% | [5] -5.35% | [6] -12.8%

Cc1cnccc1P(=O)(O)O
inactive: [1] 13.7% | [2] -4.8% | [3] 6.7% | [4] -21.7% | [5] -3.55% | [6] 5.65%

Cc1ccc(C(=O)NC2CCCCC2)cc1N=NN(C)C
inactive: [1] 31.4% | [2] -7.55% | [3] 18.7% | [4] 19.1% | [5] 9.45% | [6] -11.4%

From PubChem BioAssay (NCI)
